In PMC4336329 (PLoS ONE, 2015):
Out of some 310,000 compounds screened, about 14,000 (4.5%) showed an effect of 50% or more. Effects have a minus sign here. The sample holds strong results, similar compounds and a random draw of the others, so the mix is not that of the screen.

Each molecule was assayed against human ether-à-go-go-related gene (hERG) potassium channel (human, UniProt Q12809) (assay: primary screen, population patch clamp on CHO cells stably expressing hERG; higher = less effect of the substance).
Sequence of human ether-à-go-go-related gene (hERG) potassium channel (Q12809 whole entry, looked up): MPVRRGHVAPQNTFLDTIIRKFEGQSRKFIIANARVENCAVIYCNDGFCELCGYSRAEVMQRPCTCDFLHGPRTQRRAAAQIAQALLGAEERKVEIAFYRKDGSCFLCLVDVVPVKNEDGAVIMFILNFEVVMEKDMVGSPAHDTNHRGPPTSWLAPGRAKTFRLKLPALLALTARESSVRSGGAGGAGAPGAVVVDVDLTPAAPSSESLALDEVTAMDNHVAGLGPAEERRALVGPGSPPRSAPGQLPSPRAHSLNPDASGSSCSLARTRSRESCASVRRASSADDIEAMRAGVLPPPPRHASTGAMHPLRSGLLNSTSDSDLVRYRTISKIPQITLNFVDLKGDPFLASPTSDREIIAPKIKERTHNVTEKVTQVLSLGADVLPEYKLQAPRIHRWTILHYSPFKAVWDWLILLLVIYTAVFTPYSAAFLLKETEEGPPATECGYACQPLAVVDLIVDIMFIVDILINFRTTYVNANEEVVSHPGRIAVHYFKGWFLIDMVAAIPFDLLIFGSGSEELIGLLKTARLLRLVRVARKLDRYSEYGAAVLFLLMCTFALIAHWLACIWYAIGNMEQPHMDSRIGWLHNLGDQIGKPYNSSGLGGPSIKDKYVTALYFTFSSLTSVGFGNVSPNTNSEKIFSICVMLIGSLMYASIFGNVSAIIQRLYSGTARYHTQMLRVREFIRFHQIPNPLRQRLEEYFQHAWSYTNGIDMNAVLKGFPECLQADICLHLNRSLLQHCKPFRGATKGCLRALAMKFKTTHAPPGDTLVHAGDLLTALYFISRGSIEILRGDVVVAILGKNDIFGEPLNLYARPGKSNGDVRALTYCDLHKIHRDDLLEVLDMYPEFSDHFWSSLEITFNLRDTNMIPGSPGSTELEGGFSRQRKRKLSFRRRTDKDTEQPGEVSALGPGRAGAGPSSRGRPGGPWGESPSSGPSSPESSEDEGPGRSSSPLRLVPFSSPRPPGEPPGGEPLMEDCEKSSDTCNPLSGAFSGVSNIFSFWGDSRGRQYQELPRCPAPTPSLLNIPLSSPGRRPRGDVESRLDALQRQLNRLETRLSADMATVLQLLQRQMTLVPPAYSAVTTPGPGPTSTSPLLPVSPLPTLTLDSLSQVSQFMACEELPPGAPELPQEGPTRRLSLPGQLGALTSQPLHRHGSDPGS
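Further: peak tail current of the secondary pulse compared with the same well before compound.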

Row | SMILES | hERG current change (%, negative = inhibition) at 10uM [%]
1 | COc1ccc(S(=O)(=O)N2CCC3(CC2)OCCN3S(=O)(=O)c2ccccc2)cc1OC | 0.907
2 | O=c1[nH]c(=S)n(C2CC2)c(O)c1C=NCC1CCCO1 (centres unmarked) | -6.97
3 | CCOC(=O)c1sc2ncnc(N3CCN(CC)CC3)c2c1C | -63.9
4 | CC1CCN(c2ccc(C(=O)O)cc2)CC1 | 2.86
5 | O=C(COc1ccc(Cl)cc1)NCCCNC(=O)c1ccncc1 | -36.1
6 | Clc1ccc(OCCCn2ccnc2)c(Br)c1.O=C(O)C(=O)O | -18.6
7 | CS(=O)(=O)N(CC(=O)NCc1ccc2c(c1)OCO2)c1ccccc1 | 6.97
8 | O=C(COc1ccc2ccccc2c1)Nc1ccc2c3c(cccc13)CC2 | 3.91
9 | CSc1cccc(CN2CCCC(CO)(Cc3cccc(Cl)c3)C2)c1 (centres unmarked) | -29
10 | O=[N+]([O-])c1ccc(O)c(/C=N/n2cnc3ccccc32)c1 | 19.2
11 | CCCCCC(=O)Nc1ccc(N2CCN(C(=O)CCC)CC2)cc1 | -32.8
12 | CS(=O)(=O)N1CCN(C(=O)c2csc3ccccc23)CC1 | 2.35
13 | CN(C)CCC(Oc1ccccc1OCc1ccccc1)c1ccccc1.O=C(O)C(=O)O (centres unmarked) | -68.6
14 | Cc1ccc(CS(=O)Cc2ccc(C(=O)NCCc3ccccc3)o2)cc1 (centres unmarked) | -7.62
15 | C/C(=N\NC(=O)c1ccc(Cl)cc1)c1ccc(Br)s1 | 2.93
16 | O=S(=O)(Nc1ccncc1)c1cc(Cl)c(Cl)cc1Cl | 0.0869
17 | O=C(Cc1ccccc1)N1CCN(c2ccc([N+](=O)[O-])cc2)CC1 | -55.2
18 | CC(=O)N/C(=C/c1ccc(OC(F)F)cc1)C(=O)O | 3.4
19 | COc1ccc(-n2c(NCCN(C)C)nc3sc4c(c3c2=O)CCCCC4)cc1 | -72.7
20 | O=[N+]([O-])c1ccc(CSc2nnc3ccccn23)cc1 | -57.2
21 | COc1ccc(CNC(=O)Cc2nn(C)c(=O)c3ccccc23)cc1 | -14.2
22 | Cc1cc(C)nc(-n2nc(C)c(Sc3ccc(F)cc3)c2N)n1 | -61.7
23 | C=CCn1c(SCC(=O)Nc2ccc(F)cc2)nnc1-c1cnccn1 | -58.9

Row | SMILES | hERG current change (%, negative = inhibition) at 10uM [%]
24 | O=C(/C=C/c1cccc(Cl)c1)NCCN1CCOCC1 | -14.7
25 | Cc1ccc(NC(=O)N2CCCC2C(=O)Nc2ccc(-n3cnnn3)c(C)c2)cc1 (centres unmarked) | -18.7
26 | Cl.OC(CNC1CCCC1)COc1ccc(-c2ccccc2)cc1 (centres unmarked) | -51.8
27 | O=C(Nc1cccc(/C=C/c2ccccn2)c1)c1ccc(-n2cncn2)c([N+](=O)[O-])c1 | -24.9
28 | O=C(NC(=S)NCc1ccccc1)c1ccc(Br)o1 | -7.42
29 | CC1CCCN(Cc2nc3c(c(=O)n(C)c(=O)n3C)n2CC(=O)c2ccccc2)C1 (centres unmarked) | -8.71
30 | CCOC(=O)c1c(CN2CCOCC2)oc2ccc(OC(C)=O)cc12 | 13.9
31 | CCN(CC(=O)Nc1c(F)cccc1F)C(=O)c1n[nH]c2ccccc12 | 10.4
32 | C=CCn1c(SCc2ccc([N+](=O)[O-])cc2)nnc1C(C)NC(=O)c1ccccc1 (centres unmarked) | -54.5
33 | CCN(CC)CCNC(=O)c1sc2ncn(CC(=O)Nc3ccc(C)c(Cl)c3)c(=O)c2c1C | -51.8
34 | CCOC(=O)C1CCCN(CCC(=O)Nc2cccc(C)c2)C1.Cl (centres unmarked) | -24.5
35 | OCCOCCn1c(-c2ccccc2)nc(=S)c2c1CCCC2 | 9.34
36 | CC(C)(C)NS(=O)(=O)c1ccc(OCC(=O)NCCC2=CCCCC2)cc1 | -14.1
37 | CCOc1ccc(C(=O)NC(C(=O)NCCc2ccc(S(N)(=O)=O)cc2)C(C)C)cc1 (centres unmarked) | 13.4
38 | COc1ccc(CN(C)C(C)C(=O)N(C)CC(=O)Nc2ccc(C)cc2)cc1F (centres unmarked) | -57.1
39 | Cc1ccccc1-c1nc(CN2CCC(C(=O)NCc3cccs3)CC2)c(C)o1 | -70.5
40 | Cc1ccc(N(CC(=O)NC2CCCC2)C(=O)CCCC(=O)Nc2ccccn2)cc1C | 2.86
41 | O=C(NCC(c1ccco1)N1CCc2ccccc2C1)c1ccccc1Br (centres unmarked) | -37.5
42 | COc1cc(CN2CCc3ccc(NC(=O)CCc4ccccc4OC)cc3C2)ccc1O | -37.3
43 | Cc1ccc(NC(=O)C(C)Sc2nc(-c3ccccc3)cc(=O)[nH]2)cc1 (centres unmarked) | 20.8
44 | O=c1c2ccccc2nc(SCCN2CCOCC2)n1CCc1ccccc1 | -15.4
45 | CN(C(=O)c1cc(COc2ccc(F)c(F)c2)on1)C1CCOC1 (centres unmarked) | -13.1
46 | CCOCCCN(C(=O)c1snc(C(N)=O)c1N)C(C(=O)NC1CCCC1)c1ccc(F)cc1 (centres unmarked) | -12

Row | SMILES | hERG current change (%, negative = inhibition) at 10uM [%]
47 | COc1ccc(-n2c(SCC(=O)O)nc3sc4c(c3c2=O)CCCC4)cc1 | 20.3
48 | Cn1c(CNc2nc3ccccc3n2CCN2CCCCC2)nc2ccccc21 | -65
49 | CC1CC(=O)Nc2ccc([N+](=O)[O-])cc2N1C (centres unmarked) | 7.59
50 | Cc1ccc(-c2nnc(N(C)C(=O)c3ccncc3)s2)cn1 | 1.62
51 | Cc1cc(C(C)(C)C)oc1C(=O)O | 27.6
52 | O=C(C#Cc1ccccc1)c1ccco1 | 5.83
53 | CCOC(=O)c1oc2ccccc2c1NC(=O)CN1CCN(C)CC1 | -58.4
54 | CC(Nc1ncnc2sccc12)c1ccccc1 (centres unmarked) | -29.8
55 | Cc1cc(NC(=O)c2cc(CC(C)C)on2)no1 | 7.66
56 | Cl.N#C/C=C/N1CCN(Cc2ccc3c(c2)OCO3)CC1 | 1.29
57 | CCOC(=O)c1c(C)[nH]c(C)c1S(=O)(=O)N(C)CC(=O)Nc1cc(C)ccc1OC | -24.7
58 | COc1ccc(C(=O)Nc2cccc(NC(=O)c3cccs3)c2)cc1OC | 8.5
59 | CCCc1cnc(NCCNCC(O)COc2ccc(Cl)c(Cl)c2)nc1 (centres unmarked) | -71.2
60 | O=C(Cn1c(=O)[nH]c2ccccc2c1=O)N1CCN(c2cccc(Cl)c2)CC1 | 15.7
61 | CCOC(=O)c1cnc(-n2nc(C)cc2C)nc1NCc1ccccc1 | -34.7
62 | O=C(NCCO)/C(=C\c1ccc([N+](=O)[O-])o1)NC(=O)c1ccccc1 | 1.55
63 | Cc1cccc(N(CC(O)CN2CCCC2)S(=O)(=O)c2ccccc2)c1 (centres unmarked) | -57
64 | O=C(O)/C=C\c1cccc(-n2cnnn2)c1 | -1.3
65 | CCOC(=O)C1CCCN(C(=O)c2cccc(S(=O)(=O)N3CCOCC3)c2)C1 (centres unmarked) | 15.6
66 | CN1CCN(C(=O)c2ccc(Cl)cc2)CC1 | 8.8
67 | Cc1cccc(C)c1-n1c(C)cc(/C=N/NC(N)=S)c1C | 15.6
68 | Cc1ccc(-c2nc(C#N)c(N3CCC(C(N)=O)CC3)o2)cc1 | -23.7
69 | Cc1cccc(NC(=O)NCCN2CCN(c3ccccc3)CC2)c1C | -9.69

Row | SMILES | hERG current change (%, negative = inhibition) at 10uM [%]
70 | CC1=NN(C(=O)c2c(Br)cnn2C)C(O)(C(F)(F)F)C1 (centres unmarked) | -24.6
71 | Cc1ccc(Cl)cc1N1CCN(CC(O)COCc2ccco2)CC1.O=C(O)C(=O)O (centres unmarked) | -73.1
72 | COc1ccc(OC)c(NC(=O)COC(=O)c2c3c(nc4ccccc24)CCCC3)c1 | 1.03
73 | CCOC(=O)c1c(NC(=O)COC(=O)Cc2ccccc2[N+](=O)[O-])sc(C(=O)N(C)C)c1C | -68.9
74 | CCOC(=O)C1=C(COC(=O)c2cccnc2Cl)NC(=O)NC1C (centres unmarked) | 6.19
75 | CC(NCC(O)COCc1ccc(Cl)cc1)c1ccccc1.Cl (centres unmarked) | -43.1
76 | O=C(CSc1nnc(-c2ccccc2)n1Cc1ccco1)NCc1ccc2c(c1)OCO2 | -14.5
77 | O=C(O)CCC(=O)N1CCN(c2cccc(Cl)c2)CC1 | 12
78 | O=[N+]([O-])c1ccc(C(O)CN2CCN(Cc3ccccc3)CC2)cc1 (centres unmarked) | -73.4
79 | CC(=O)NC12CC3CC(C1)CC(C(=O)Nc1nc4ccc(F)cc4s1)(C3)C2 | -56.9
80 | O=C(CN1CCNCC1)Nc1ccccc1Cl | -2.06
81 | CCOC(=O)c1cc(-c2ccccc2)sc1N | 0.819
82 | Cl.Fc1ccc(-c2ccc(CNCc3ccccn3)o2)cc1Cl | -34.9
83 | CC1CCN(S(=O)(=O)c2ccccc2)CC1 | -3.32
84 | COc1ccc(C(=O)Nc2ccc(N3CCCCC3)cc2)cc1Br | -8.48
85 | O=c1[nH]c(=S)[nH]c2scc(-c3ccc(Br)cc3)c12 | 16.3
86 | COc1ccc(/C=C(\NC(=O)c2ccc(OC)c(OC)c2)C(=O)N2CCN(C)CC2)cc1 | -19.4
87 | O=C(Nc1ccc(S(=O)(=O)Nc2nccs2)cc1)c1cc(-c2ccncc2)nc2ccccc12 | 10.1
88 | COCCNC(=O)c1ccc2c(=O)n(Cc3ccco3)c(SCC(=O)NC3CCCCC3)nc2c1 | -47.1
89 | NC(=O)c1nsc(C(=O)N(Cc2cccnc2)C(C(=O)NCc2ccc(F)cc2)c2ccc(F)cc2)c1N (centres unmarked) | 0.71
90 | CCC1CCCCN1CCCNC(=O)c1cn(CC)c2ccc(S(=O)(=O)N3CCc4ccccc4C3)cc2c1=O (centres unmarked) | -72
91 | C[C@@H](NC(=O)[C@@H]1Cc2ccccc2CN1)C(=O)Nc1ccc2c(c1)OCCO2 | 3.19
92 | CC(C)CNC(=O)c1c(N)n(Cc2ccco2)c2nc3ccccc3nc12 | -14.1
